Experimental data as given in publication PMC7819943, “Rice protein-binding microarrays: a tool to detect cis-acting elements near promoter regions in rice”.
In all, about 68,000 sequences were measured (“fluorescence intensity (a.u.)”: median about 9,100, highest 2% from about 16,000 on). The full list was thinned out, with the highest values kept by preference.

The sequences below were run against OsWRKY34 (Oryza sativa, UniProt Q0JBA9 1-250) (assay: protein-binding microarray (RPBM); PBS, 2% BSA, 51.3 ng/ul salmon testes DNA, 50 uM zinc acetate, 200 nM TF, 25 C, 1 h; high values mean tight binding). Settings: protein: recombinant; tags: N-terminal polyhistidine and DsRed monomer fusion (pET32a); label: CyDye5-dUTP incorporated in the synthesized complementary strand; 3' TTTTT single-stranded linker to array surface; dsDNA, one strand shown.
Sequence of OsWRKY34 (Q0JBA9 entry or part of it): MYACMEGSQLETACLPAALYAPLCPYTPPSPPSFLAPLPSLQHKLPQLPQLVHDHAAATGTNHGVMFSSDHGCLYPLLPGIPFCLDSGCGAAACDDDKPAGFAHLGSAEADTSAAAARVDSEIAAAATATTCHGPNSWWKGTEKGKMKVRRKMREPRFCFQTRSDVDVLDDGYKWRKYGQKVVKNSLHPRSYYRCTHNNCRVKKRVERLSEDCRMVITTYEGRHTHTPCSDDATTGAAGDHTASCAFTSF
Outline: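 Polyhistidine-tagged DsRed fusions of transcription factors, joined at the N-terminus, were expressed in E. coli BL21-CodonPlus and isolated on Ni–NTA. They were incubated at 200 nM for 1 h at 25 °C on a custom Agilent array, double-stranded and BSA-blocked, in PBS with 2% BSA, salmon testes DNA and 50 µM zinc acetate. The binding signal is per-feature fluorescence intensity (arbitrary units) read on an Axon 4000B scanner after washing.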
With “GTTGGTTGGTTGGTTGGTTGGCTTCTTCTCGGTTTGTTCGCGGAGTCACCTAGTGCAG” the binding signal was 25000 fluorescence intensity (a.u.).
“TCCGGAGTCTGCACCCATCTTCCCCACGTGCGCGCCCATCCGGAGTCACCTAGTGCAG” was tested, and the binding signal was 8980 fluorescence intensity (a.u.).
In the case of “CGGCTCGCTCAACCATACCACCTTTTCAAATTCATTTTTCCGGAGTCACCTAGTGCAG”, the binding signal is reported as 11600 fluorescence intensity (a.u.).
In the case of “TCAATCAACGGCTACTTGTATGTAATCTCCACGCATTCCACGGAGTCACCTAGTGCAG”, the binding signal is reported as 8630 fluorescence intensity (a.u.).
With “GCTGTGTGTACATATTACTAGTACTACTTAATACGTGCTTCGGAGTCACCTAGTGCAG” the binding signal was 11200 fluorescence intensity (a.u.).
For “GAGGTGTGTGTTCGTAGAGATGAGTGCGTGCGCGTTGTGACGGAGTCACCTAGTGCAG”, the binding signal was 9140 fluorescence intensity (a.u.).
For “CTACCGCATCCCCTCCCTCTCTCGGCGAGCCGAATCCATGCGGAGTCACCTAGTGCAG”, the binding signal was 8270 fluorescence intensity (a.u.).
With “TTGGCGCGCGGTTGGTGGGGCGGTGGTGGTGGTGGTGCCTCGGAGTCACCTAGTGCAG” the binding signal was 17400 fluorescence intensity (a.u.).
With “CTCTCTCCGTATTATAATGTATGATGCCGTTGACTTTTTGCGGAGTCACCTAGTGCAG” the binding signal was 35200 fluorescence intensity (a.u.).
In the case of “GTTTGTCAAAAAGTCAACGGCGTCATATATTATACGGAGGCGGAGTCACCTAGTGCAG”, the binding signal is reported as 18800 fluorescence intensity (a.u.).
With “TTGTCGTGTCACCTCCATTCTCACCCAACTTCCTTACCTACGGAGTCACCTAGTGCAG” the binding signal was 13300 fluorescence intensity (a.u.).
In the case of “GGTTTGGGTTCCTCTCTCGTCTCGTCTGTTTTGTTTTCCCCGGAGTCACCTAGTGCAG”, the binding signal is reported as 21900 fluorescence intensity (a.u.).
In the case of “GGTTGGTGGCGGTGGGCCGGTGGCGGCTCGGTGGCGGAGCCGGAGTCACCTAGTGCAG”, the binding signal is reported as 10200 fluorescence intensity (a.u.).
In the case of “CTCTATACCATACGCCATCTCCATCATCTCTCGATCCATCCGGAGTCACCTAGTGCAG”, the binding signal is reported as 11300 fluorescence intensity (a.u.).
In the case of “CTTGGTTTCTTGTTGTGCAACTCTCGTCGTCTCGTTCATCCGGAGTCACCTAGTGCAG”, the binding signal is reported as 11500 fluorescence intensity (a.u.).
With “ATATCTCACTTTGACTGCTTGTTGTTATCGTTCTTTTATACGGAGTCACCTAGTGCAG” the binding signal was 12000 fluorescence intensity (a.u.).
For “GTTACCGAAGTTTTACTTTATACCATATGTACTCTATCTACGGAGTCACCTAGTGCAG”, the binding signal was 8060 fluorescence intensity (a.u.).
In the case of “GTCCCATCGTCTCTATTCGGGTCACCTTTGCACAACATGACGGAGTCACCTAGTGCAG”, the binding signal is reported as 10500 fluorescence intensity (a.u.).
For “CCGTTGACTTTTTAGTACGTGTTTGATTCATTCTTAAATACGGAGTCACCTAGTGCAG”, the binding signal was 16200 fluorescence intensity (a.u.).
For “CGACTGCAGCTGATCCGGATTCAACACGGACATAGTACACCGGAGTCACCTAGTGCAG”, the binding signal was 8550 fluorescence intensity (a.u.).
For “AATACGGTTTGGAAGGGATCTTTTTTGGTTGGTTGCACTGCGGAGTCACCTAGTGCAG”, the binding signal was 9650 fluorescence intensity (a.u.).
With “AGTGTTTGGTTTGAGGAGGACTAGTGGGGTGGTTTTTTGACGGAGTCACCTAGTGCAG” the binding signal was 13900 fluorescence intensity (a.u.).
“CGACTACTCGGCCGGCCACCTGCGCCGTCTCTACCCCGAGCGGAGTCACCTAGTGCAG” was tested, and the binding signal was 9320 fluorescence intensity (a.u.).
For “GACGCGGCGCAGTGCAACCAACAAACCGGGGCGGGCGGGGCGGAGTCACCTAGTGCAG”, the binding signal was 11800 fluorescence intensity (a.u.).
For “ACTACTCACTCTTCATTGCTTTTTTTTTTCTCTCTCTAGCCGGAGTCACCTAGTGCAG”, the binding signal was 9600 fluorescence intensity (a.u.).
For “CGTTGTTTATCTTTTCTAATGCCATGTGTATATATGATTCCGGAGTCACCTAGTGCAG”, the binding signal was 10500 fluorescence intensity (a.u.).
In the case of “ATTGGGGCGGCGGTGGCGGGCTAGGGTTTCGTAGATTCGACGGAGTCACCTAGTGCAG”, the binding signal is reported as 9960 fluorescence intensity (a.u.).
With “GTTTACCATTGCATTCCCCGGTCCACGTGCATCAGTGCATCGGAGTCACCTAGTGCAG” the binding signal was 9610 fluorescence intensity (a.u.).
In the case of “GGTGAGCTCTCTTTAATGCATATACACAGCAGCCTATTGCCGGAGTCACCTAGTGCAG”, the binding signal is reported as 8440 fluorescence intensity (a.u.).
For “CGCTTCCTGTTGTGATTATGTAATCTTGTATTCTTGTTGACGGAGTCACCTAGTGCAG”, the binding signal was 11600 fluorescence intensity (a.u.).
In the case of “TCCACGTTGACCACATCGCGTCACACCGTCCACGACTTTTCGGAGTCACCTAGTGCAG”, the binding signal is reported as 12700 fluorescence intensity (a.u.).
With “AAACTAATTTTCTGTGACACTTCCAAGTGCATACCGGAGTCGGAGTCACCTAGTGCAG” the binding signal was 8660 fluorescence intensity (a.u.).
“ATTCCGTTAGCATTTGTCCTGCCATGGCCTATTCTGCCAGCGGAGTCACCTAGTGCAG” was tested, and the binding signal was 10400 fluorescence intensity (a.u.).
“GGAGCACCTGTCGTGCGCTGCCGCCATGTACGCGGCGCCGCGGAGTCACCTAGTGCAG” was tested, and the binding signal was 8360 fluorescence intensity (a.u.).
With “GGGAAATTGGGTAATTAATTAATTATGTGAAAGGGGTGGGCGGAGTCACCTAGTGCAG” the binding signal was 12800 fluorescence intensity (a.u.).
For “ACCCGCTTCTCGTCTCCTCGTCTCCTCGTTCGTCTCTCGCCGGAGTCACCTAGTGCAG”, the binding signal was 18000 fluorescence intensity (a.u.).
“CTTGTGGCTTGTGCAATTCTGTTTCATCGAGTTTGTTAACCGGAGTCACCTAGTGCAG” was tested, and the binding signal was 8830 fluorescence intensity (a.u.).
In the case of “ACCACGTCCCTTTCCATTTTCCCTTGTTTTTTTTCCTCCTCGGAGTCACCTAGTGCAG”, the binding signal is reported as 11200 fluorescence intensity (a.u.).
For “TCAGTGGACTCGGTTCTGTTTTTTTGTCACTCCACTGGCACGGAGTCACCTAGTGCAG”, the binding signal was 9610 fluorescence intensity (a.u.).
In the case of “GAATCATGAGTTGGTTGGGTTGGCATTAAACTGTTTTGAGCGGAGTCACCTAGTGCAG”, the binding signal is reported as 12100 fluorescence intensity (a.u.).
“GGTTTTTTTCCCGCTTATCCCACTTCTAGTCTATCTTTTTCGGAGTCACCTAGTGCAG” was tested, and the binding signal was 19300 fluorescence intensity (a.u.).
In the case of “CTTCTATTTTCTTTCTGCTCTTCTCTTCTCTTGTCTACTTCGGAGTCACCTAGTGCAG”, the binding signal is reported as 10300 fluorescence intensity (a.u.).
